Records with an inconclusive call do not appear. Values without a mark were called inactive. Activity calls are given as the source filed them. The call rests on the fitted dose curve; in most records, active means well fitted cell-killing curve with a large enough effect; inconclusive means small, poorly fitted or top-dose-only effect, or effect the other way; inactive means no such curve, though single readings can be large or run the other way.
Test system: JEG-3
Experiment: Confirmatory qHTS for gynecologic anti-cancer compounds from libraries of approved drugs and bioactive compounds; further: nearly all actives have a fitted effect of over 55% in size
Details: gynecologic cancer cell panel viability, ATPlite luminescence, 48 h; series mostly up to 57.6 µM
Summary of the method: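 1,000 cells/well; 16 h pre-incubation 37 C, 5% CO2; pin-transferred cpd in DMSO, 11 conc (1:3), 57.5 uM–0.977 nM; 48 h; ATPlite, 15 min RT; luminescence → IC50.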
On the % scale 0 is the no-effect control and ±100 the full control effect; potency means the concentration at half of the fitted maximal effect.

SMILES	Potency	activity change, negative = viability loss
C#C[C@]1(O)CC[C@H]2[C@@H]3CCC4=CC(=O)CC[C@@H]4[C@H]3CC[C@@]21CC	inactive	
CC(=O)O[C@H]1C(=O)[C@@]2(C)[C@H]([C@H](OC(=O)c3ccccc3)[C@]3(O)C[C@H](OC(=O)[C@H](O)[C@@H](NC(=O)c4ccccc4)c4ccccc4)C(C)=C1C3(C)C)[C@]1(OC(C)=O)CO[C@@H]1C[C@@H]2O	0.0259 µM (active)	
CS(=O)(=O)c1ccc(C(=O)Nc2ccc(Cl)c(-c3ccccn3)c2)c(Cl)c1	inactive	
CN(NC(=O)CC(=O)NN(C)C(=S)c1ccccc1)C(=S)c1ccccc1	0.109 µM (active)	
CC(C)C[C@H](NC(=O)[C@@H](NC(=O)c1cccc(-c2ccccc2)n1)[C@@H](C)O)B(O)O	1.53 µM (active)	
COc1cccc2c1C(=O)c1c(O)c3c(c(O)c1C2=O)C[C@@](O)(C(=O)CO)C[C@@H]3O[C@H]1C[C@H](N)[C@H](O[C@@H]2CCCCO2)[C@H](C)O1	13.7 µM (active)	
COc1cc2nccc(Oc3ccc(NC(=O)C4(C(=O)Nc5ccc(F)cc5)CC4)cc3)c2cc1OC	10.9 µM (active)	
Nc1ccc(-c2ccc3ncc4ccc(=O)n(-c5cccc(C(F)(F)F)c5)c4c3c2)cn1	2.43 µM (active)	
CCN(CC)CCCC(C)Nc1ccnc2cc(Cl)ccc12 (stereo unspecified)	inactive	
CC(C)C[C@H](NC(=O)[C@H](CCc1ccccc1)NC(=O)CN1CCOCC1)C(=O)N[C@@H](Cc1ccccc1)C(=O)N[C@@H](CC(C)C)C(=O)[C@@]1(C)CO1	17.2 µM (active)	
O=C1N(c2ccccc2)c2ccccc2C1(Cc1ccncc1)Cc1ccncc1	inactive	
Nc1ncnc2c1ncn2[C@@H]1O[C@H](CO)C[C@H]1O	inactive	
CN1C2CCC1CC(OC(=O)[C@H](CO)c1ccccc1)C2 (stereo partly specified)	inactive	
CC(C)c1nn(-c2c(Cl)cccc2Cl)c2nc(Cc3ccc(OCCO)cc3)[nH]c(=O)c12	0.0685 µM (active)	
Fc1cc(-c2cccc3ncc(-c4cnn(C5CCNCC5)c4)nc23)cc(F)c1CN1CCOCC1	30.6 µM (active)	
CC(=O)c1cnc2ccc(-c3cc(Cl)c(O)c(Cl)c3)nc2c1NC1CCC(CN(C)C)CC1 (stereo unspecified)	0.627 µM (active)	

SMILES	Potency	activity change, negative = viability loss
Cc1nc(N)sc1-c1ccnc(Nc2ccc(N3CCOCC3)cc2)n1	13.7 µM (active)	
Cc1cc(C(=O)N2CCN(c3cccc(Cl)c3)CC2)n(-c2ccccc2)n1	3.43 µM (active)	
Nc1nc(Cl)nc2c1ncn2C1OC(CO)C(O)C1F (stereo unspecified)	2.17 µM (active)	
O=C(CCCCCCC(=O)Nc1ccccc1)NO	2.43 µM (active)	
COc1cc2c(NC3CCN(C(C)C)CC3)nc(C3CCCCC3)nc2cc1OCCCN1CCCC1	10.9 µM (active)	
Oc1cn2c(n1)Nc1ccc(Cl)c(Cl)c1C2	inactive	
Nc1ccn([C@@H]2O[C@H](CO)[C@@H](O)C2(F)F)c(=O)n1	inactive	
CCCCc1oc2ccc(NS(C)(=O)=O)cc2c1C(=O)c1ccc(OCCCN(CCCC)CCCC)cc1	27.3 µM (active)	
CN1CCN(Cc2ccc(NC(=O)Nc3ccc(Oc4cc(NC(=O)C5CC5)ncn4)cc3)cc2C(F)(F)F)CC1	0.243 µM (active)	
Cc1c(NC(=O)OCC2COCCN2)cn2ncnc(Nc3ccc4c(cnn4Cc4cccc(F)c4)c3)c12 (stereo unspecified)	30.6 µM (active)	
OCc1ccc(-c2ccc(-c3ccc(CO)s3)o2)s1	inactive	
Nc1ccc(C(=O)Nc2cccc(-c3nc(N4CCOCC4)c4oc5ncccc5c4n3)c2)cn1	5.44 µM (active)	
C[C@]12CCC(=O)C=C1CC[C@@H]1[C@@H]2[C@@H](O)C[C@@]2(C)[C@H]1CC[C@]2(O)C(=O)CO	inactive	
CC[C@H](Nc1ncnc2nc[nH]c12)c1nc2cccc(F)c2c(=O)n1-c1ccccc1		-0.887% [at 10.6 µM]
CCC(=O)N1CCN(c2ccc(-n3c(=O)ccc4cnc5ccc(-c6cnc7ccccc7c6)cc5c43)cc2C(F)(F)F)CC1	6.27 µM (active)	

Reference: PubChem BioAssay AID1345085 (National Center for Advancing Translational Sciences (NCATS), 2018)
